Experimental data from PubChem BioAssay.
Several values for one entry are separate records, joined by “and”; a condition that tells them apart may be missing. Equal values may be shown once. Activity calls are given as the source filed them. How the calls were made is not given here.

Target: Pantothenate synthetase (Mycobacterium tuberculosis (strain ATCC 25618 / H37Rv)) (UniProt P9WIL5)
Test: Recombinant Mtb pantothenate synthetase (PanC) inhibitors, coupled enzyme, confirmatory (AID 375);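 further: 0% = full reaction with vehicle and 100% = no enzyme background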
Conditions: coupled enzyme assay; at 10 µM, stronger effect = higher value

Chain of Pantothenate synthetase (Mycobacterium tuberculosis (strain ATCC 25618 / H37Rv)) (P9WIL5 whole entry, looked up): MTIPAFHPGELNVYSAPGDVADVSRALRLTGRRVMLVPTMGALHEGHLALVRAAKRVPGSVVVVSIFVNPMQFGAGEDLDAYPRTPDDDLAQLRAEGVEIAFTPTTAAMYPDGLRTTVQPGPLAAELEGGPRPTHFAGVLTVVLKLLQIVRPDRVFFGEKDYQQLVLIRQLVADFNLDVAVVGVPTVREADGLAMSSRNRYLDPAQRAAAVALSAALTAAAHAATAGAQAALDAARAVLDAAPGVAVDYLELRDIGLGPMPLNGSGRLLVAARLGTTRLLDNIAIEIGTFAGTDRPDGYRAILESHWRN

Row | Structure (SMILES) | inhibition
1 | O=C(COC(=O)C1(c2ccccc2F)CCCC1)NC1CCS(=O)(=O)C1 (stereo not given) | 3% (inactive)
2 | CC(=O)c1c(C)[nH]c(C(=O)NC2=NCCS2)c1C | 0% (inactive)
3 | O=C(CN1C(=O)COc2ccccc21)NCCCN1CCN(Cc2ccccc2)CC1 | 0% (inactive)
4 | COc1ccc(Cn2nnnc2C(c2cccnc2)N2CCN(c3ccc(O)cc3)CC2)cc1 (stereo not given) | 0% (inactive)
5 | CCN(CC)S(=O)(=O)c1ccc2oc(SCc3ccc(F)cc3)nc2c1 | 5% (inactive)
6 | CCOC(=O)/C(C#N)=C(/C)c1ccc(OC)cc1 | 0% (inactive)
7 | N#CCCn1ccc(NC(=O)c2ccc(Cl)cc2)n1 | 0% (inactive)
8 | CCOC(=O)/C=C1\SCC(=O)N1Cc1nnc(-c2ccccc2Br)o1 | 0% (inactive)
9 | COc1ccc(-n2c(SCC(N)=O)nc3sc4c(c3c2=O)CCN(C)C4)cc1 | 0% (inactive)
10 | CCOc1ccc(OCC)c(NC(=O)C2CCN(c3ncccn3)CC2)c1 | 0% (inactive)
11 | COCCNC(=O)C(c1ccc(C)o1)N(Cc1ccc(OC)cc1)C(=O)Cn1nnc2ccccc21 (stereo not given) | 1% (inactive)
12 | OC(CCN1CCOCC1)(c1ccc(Cl)cc1)C1CCCCC1 (stereo not given) | 0% (inactive)
13 | Cc1ccc(OCCC(=O)OCC(=O)C(C)(C)C)cc1 | 8% (inactive)
14 | Cc1ccc(Cn2c(CN3CCOCC3)nc3c2c(=O)n(C)c(=O)n3C)cc1 | 0% (inactive)
15 | COc1nc(NCCc2ccc(OC)c(OC)c2)nc(NC(C)(C)CO)n1 | 0% (inactive)
16 | C/C(Cl)=C\Cn1c(Nc2ccc(C)cc2)nc2c1c(=O)n(C)c(=O)n2C | 3% (inactive)
17 | CC1(C)C(=O)Nc2ccccc2N1C(=O)COC(=O)Cn1cnc2ccccc2c1=O | 0% (inactive)
18 | Cn1c2c(c(=O)[nH]c1=O)C(NC(=O)c1ccco1)(C(F)(F)F)C(=O)N2 (stereo not given) | 0% (inactive)
19 | CCOC(=O)N1CCN(C(=O)CSc2nnc(COc3ccccc3)o2)CC1 | 2% (inactive)
20 | CCN(CC)CCN1C(=O)C(O)=C(C(=O)c2ccco2)C1c1ccccn1 (stereo not given) | 8% (inactive)

Row | Structure (SMILES) | inhibition
21 | CC(C)n1c(NCc2c[nH]c3ccccc23)nc2ccccc21 | 0% (inactive)
22 | CCOc1c(C)cc2[nH]c(CCC(=O)O)nc2c1C | 0% (inactive)
23 | C[C@@H]1C[C@H]2[C@@H]3CCC4=CC(=O)C=C[C@]4(C)[C@@]3(F)[C@@H](O)C[C@]2(C)[C@H]1C(=O)CO | 1% (inactive)
24 | CC(=O)c1c(C)[nH]c(C(=O)N2CCN(C(=O)c3ccco3)CC2)c1C | 0% (inactive)
25 | O=C(CCN1C(=O)C2C3C=CC(C3)C2C1=O)N1CCN(c2ccccc2Cl)CC1 (stereo not given) | 3% (inactive)
26 | COc1ccccc1OCC(=O)N1CCN(c2ccccc2OC)CC1 | 0% (inactive)
27 | CN(C)C(=O)Oc1cccc([N+](C)(C)C)c1 | 9% (inactive) and 0% (inactive)
28 | O=C(NCc1cccnc1)c1ccc2c(c1)OCO2 | 0% (inactive)
29 | O=S(=O)(NCCc1ccccc1F)c1cccc(S(=O)(=O)N2CCOCC2)c1 | 0% (inactive)
30 | COc1ccccc1NC(=O)NC(N)=O | 0% (inactive)
31 | COc1cccc(CNC(=O)Cn2c(=O)oc3ccccc32)c1OC | 0% (inactive)
32 | O=C(Cn1ncc2ccccc21)N1CCN(c2cccc(C(F)(F)F)c2)CC1 | 2% (inactive)
33 | COCCN(CCOC)Cc1c(C)[nH]c2ccccc2c1=O | 0% (inactive)
34 | OCCN1CCN(CC(O)COc2ccc3ccccc3c2)CC1 (stereo not given) | 0% (inactive)
35 | Cc1onc(-c2ccccc2Cl)c1C(=O)Nc1cccnc1 | 5% (inactive)
36 | CCC(C)(C(=O)NC1CCCCC1)N(Cc1ccco1)C(=O)c1ccc2c(c1)OCO2 (stereo not given) | 0% (inactive)
37 | C[C@H]1C[C@@H]2[C@H]([C@@H](O)C[C@@]3(C)[C@H]2CC[C@]3(O)C(=O)CO)[C@@]2(C)C=CC(=O)C=C12 | 0% (inactive)
38 | O=C(c1ccc(F)cc1)C1CCN(CCn2c(=O)[nH]c3ccccc3c2=O)CC1 | 0% (inactive)
39 | CN1CCN(CC(=O)N2c3ccccc3C(=O)Nc3cccnc32)CC1 | 4% (inactive)
40 | CCC(CC)C(=O)Nc1cccc(C(=O)NCc2ccco2)c1 | 6% (inactive)
